Laboratory results: the supplement of paper PMC12282887
± gives the standard deviation of the averaged measurements.

Columns and labels:
Assay in all cases: promoter activity interaction Z-score (Lux/OD deviation from empty-vector control); higher = stronger promoter induction by the compound
[1] = tested on: E. coli BW25113 acrABp lux reporter
Method in brief: (§1)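 At 37°C, E. coli BW25113 reporter cultures in 40 µl LB Lennox in 384-well plates were read for OD600 and luminescence every 30 min for 12 h. Windows were 0–8 h for wild type and 1–9 h for deletion strains, and wells under 10% of the median growth value were removed. The score is the Z-transformed residual of growth-normalised luminescence against a control fit.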

[2] = tested on: E. coli BW25113 marRABp lux reporter
Method in brief: as §1

[3] = tested on: E. coli BW25113 micFp lux reporter
Method in brief: as §1

[4] = tested on: E. coli BW25113 ompFp lux reporter
Method in brief: as §1

[5] = tested on: E. coli BW25113 robp lux reporter
Method in brief: as §1

[6] = tested on: E. coli BW25113 soxSp lux reporter
Method in brief: as §1

[7] = tested on: E. coli BW25113 tolCp lux reporter
Method in brief: as §1

[8] = 0.11 µg/ml, genetic background: wild type
[9] = 0.11 µg/ml, genetic background: ΔmarA
[10] = 0.11 µg/ml, genetic background: Δrob
[11] = 0.11 µg/ml, genetic background: ΔsoxS
[12] = 0.21 µg/ml, genetic background: wild type
[13] = 0.21 µg/ml, genetic background: ΔmarA
[14] = 0.21 µg/ml, genetic background: Δrob
[15] = 0.21 µg/ml, genetic background: ΔsoxS
[16] = 0.43 µg/ml, genetic background: wild type
[17] = 0.43 µg/ml, genetic background: ΔmarA
[18] = 0.43 µg/ml, genetic background: Δrob
[19] = 0.43 µg/ml, genetic background: ΔsoxS
[20] = 0.86 µg/ml, genetic background: wild type
[21] = 0.86 µg/ml, genetic background: ΔmarA
[22] = 0.86 µg/ml, genetic background: Δrob
[23] = 0.86 µg/ml, genetic background: ΔsoxS

SMILES: Cc1ncc([N+](=O)[O-])n1CCO [Metronidazole]
- promoter activity interaction Z-score [1, 8]: 0.0148 ± 0.051
- promoter activity interaction Z-score [1, 9]: 0.993 ± 0.18
- promoter activity interaction Z-score [1, 10]: 0.102 ± 0.12
- promoter activity interaction Z-score [1, 11]: 0.194 ± 0.31
- promoter activity interaction Z-score [1, 12]: -0.197 ± 0.0096
- promoter activity interaction Z-score [1, 13]: -0.0386 ± 0.09
- promoter activity interaction Z-score [1, 14]: 0.0596 ± 0.14
- promoter activity interaction Z-score [1, 15]: 0.187 ± 0.31
- promoter activity interaction Z-score [1, 16]: -0.222 ± 0.18
- promoter activity interaction Z-score [1, 17]: 0.706 ± 0.8
- promoter activity interaction Z-score [1, 18]: -0.0336 ± 0.17
- promoter activity interaction Z-score [1, 19]: 0.0816 ± 0.12
- promoter activity interaction Z-score [1, 20]: 0.191 ± 0.025
- promoter activity interaction Z-score [1, 21]: 0.645 ± 0.49
- promoter activity interaction Z-score [1, 22]: 0.143 ± 0.34
- promoter activity interaction Z-score [1, 23]: -0.0136 ± 0.22
- promoter activity interaction Z-score [2, 8]: 0.18 ± 0.22
- promoter activity interaction Z-score [2, 9]: -0.0383 ± 0.16
- promoter activity interaction Z-score [2, 10]: -0.0923 ± 0.23
- promoter activity interaction Z-score [2, 11]: -0.209 ± 0.08
- promoter activity interaction Z-score [2, 12]: 0.0869 ± 0.33
- promoter activity interaction Z-score [2, 13]: -0.213 ± 0.16
- promoter activity interaction Z-score [2, 14]: 0.0389 ± 0.047
- promoter activity interaction Z-score [2, 15]: 0.0145 ± 0.012
- promoter activity interaction Z-score [2, 16]: -0.113 ± 0.25
- promoter activity interaction Z-score [2, 17]: 0.07 ± 0.011
- promoter activity interaction Z-score [2, 18]: 0.119 ± 0.23
- promoter activity interaction Z-score [2, 19]: -0.0739 ± 0.18
- promoter activity interaction Z-score [2, 20]: 0.0285 ± 0.35
- promoter activity interaction Z-score [2, 21]: 0.0853 ± 0.054
- promoter activity interaction Z-score [2, 22]: 0.0343 ± 0.03
- promoter activity interaction Z-score [2, 23]: -0.0303 ± 0.042
- promoter activity interaction Z-score [3, 8]: -0.0559 ± 0.11
- promoter activity interaction Z-score [3, 9]: -0.0152 ± 0.0074
- promoter activity interaction Z-score [3, 10]: 0.0206 ± 0.0032
- promoter activity interaction Z-score [3, 11]: -0.264 ± 0.11
- promoter activity interaction Z-score [3, 12]: -0.327 ± 0.068
- promoter activity interaction Z-score [3, 13]: -0.09496 ± 0.00031
- promoter activity interaction Z-score [3, 14]: -0.0735 ± 0.081
- promoter activity interaction Z-score [3, 15]: -0.0751 ± 0.037
- promoter activity interaction Z-score [3, 16]: -0.152 ± 0.26
- promoter activity interaction Z-score [3, 17]: -0.0333 ± 0.092
- promoter activity interaction Z-score [3, 18]: -0.000559 ± 0.02
- promoter activity interaction Z-score [3, 19]: -0.18 ± 0.06
- promoter activity interaction Z-score [3, 20]: -0.0833 ± 0.079
- promoter activity interaction Z-score [3, 21]: 0.00541 ± 0.1
- promoter activity interaction Z-score [3, 22]: -0.0861 ± 0.014
- promoter activity interaction Z-score [3, 23]: -0.189 ± 0.084
- promoter activity interaction Z-score [4, 8]: 0.217 ± 0.3
- promoter activity interaction Z-score [4, 9]: 0.187 ± 0.0061
- promoter activity interaction Z-score [4, 10]: -0.155 ± 0.074
- promoter activity interaction Z-score [4, 11]: -0.0733 ± 0.12
- promoter activity interaction Z-score [4, 12]: -0.138 ± 0.22
- promoter activity interaction Z-score [4, 13]: -0.0604 ± 0.18
- promoter activity interaction Z-score [4, 14]: 0.261 ± 0.17
- promoter activity interaction Z-score [4, 15]: 0.2636 ± 0.0018
- promoter activity interaction Z-score [4, 16]: -0.0385 ± 0.54
- promoter activity interaction Z-score [4, 17]: 0.144 ± 0.29
- promoter activity interaction Z-score [4, 18]: 0.609 ± 0.017
- promoter activity interaction Z-score [4, 19]: 0.11 ± 0.042
- promoter activity interaction Z-score [4, 20]: 0.547 ± 0.5
- promoter activity interaction Z-score [4, 21]: 1.12 ± 0.3
- promoter activity interaction Z-score [4, 22]: 0.862 ± 0.19
- promoter activity interaction Z-score [4, 23]: 0.815 ± 0.34
- promoter activity interaction Z-score [5, 8]: 0.061 ± 0.23
- promoter activity interaction Z-score [5, 9]: 0.425 ± 0.28
- promoter activity interaction Z-score [5, 10]: 0.355 ± 0.21
- promoter activity interaction Z-score [5, 11]: -0.235 ± 0.13
- promoter activity interaction Z-score [5, 12]: 0.165 ± 0.35
- promoter activity interaction Z-score [5, 13]: -0.111 ± 0.75
- promoter activity interaction Z-score [5, 14]: 0.8 ± 0.29
- promoter activity interaction Z-score [5, 15]: 0.979 ± 1.1
- promoter activity interaction Z-score [5, 16]: 0.177 ± 0.99
- promoter activity interaction Z-score [5, 17]: 0.7 ± 0.077
- promoter activity interaction Z-score [5, 18]: 0.452 ± 0.054
- promoter activity interaction Z-score [5, 19]: -0.0713 ± 0.41
- promoter activity interaction Z-score [5, 20]: 0.378 ± 0.83
- promoter activity interaction Z-score [5, 21]: 0.776 ± 0.22
- promoter activity interaction Z-score [5, 22]: 0.36 ± 0.24
- promoter activity interaction Z-score [5, 23]: 0.489 ± 0.32
- promoter activity interaction Z-score [6, 8]: 0.0487 ± 0.14
- promoter activity interaction Z-score [6, 9]: 0.0513 ± 0.066
- promoter activity interaction Z-score [6, 10]: -0.047 ± 0.051
- promoter activity interaction Z-score [6, 11]: -0.0356 ± 0.017
- promoter activity interaction Z-score [6, 12]: -0.0569 ± 0.11
- promoter activity interaction Z-score [6, 13]: -0.088 ± 0.048
- promoter activity interaction Z-score [6, 14]: 0.106 ± 0.0032
- promoter activity interaction Z-score [6, 15]: 0.0415 ± 0.21
- promoter activity interaction Z-score [6, 16]: 0.0827 ± 0.065
- promoter activity interaction Z-score [6, 17]: -0.0818 ± 0.06
- promoter activity interaction Z-score [6, 18]: 0.0852 ± 0.18
- promoter activity interaction Z-score [6, 19]: 0.0431 ± 0.011
- promoter activity interaction Z-score [6, 20]: 0.036 ± 0.026
- promoter activity interaction Z-score [6, 21]: -0.085 ± 0.049
- promoter activity interaction Z-score [6, 22]: -0.132 ± 0.058
- promoter activity interaction Z-score [6, 23]: 0.0974 ± 0.06
- promoter activity interaction Z-score [7, 8]: -0.237 ± 0.51
- promoter activity interaction Z-score [7, 9]: 0.544 ± 0.53
- promoter activity interaction Z-score [7, 10]: -0.201 ± 0.23
- promoter activity interaction Z-score [7, 11]: 0.183 ± 0.079
- promoter activity interaction Z-score [7, 12]: -0.938 ± 0.4
- promoter activity interaction Z-score [7, 13]: -0.0891 ± 0.26
- promoter activity interaction Z-score [7, 14]: 0.158 ± 0.57
- promoter activity interaction Z-score [7, 15]: -0.129 ± 0.43
- promoter activity interaction Z-score [7, 16]: -0.953 ± 0.17
- promoter activity interaction Z-score [7, 17]: 0.401 ± 1.3
- promoter activity interaction Z-score [7, 18]: -0.12 ± 0.26
- promoter activity interaction Z-score [7, 19]: -0.386 ± 0.015
- promoter activity interaction Z-score [7, 20]: 0.119 ± 0.47
- promoter activity interaction Z-score [7, 21]: 0.316 ± 0.49
- promoter activity interaction Z-score [7, 22]: -0.271 ± 1.3
- promoter activity interaction Z-score [7, 23]: 0.345 ± 0.71
